Among all 5,500 compounds or so, about 2,000 (36%) were called active. Another 18% or so got no clear call; they are omitted. No stated cut-off is given here; in the data, active means normalized growth mostly below about 0.91 (no sharp cut-off); inconclusive means no clear call, values can overlap the other calls; inactive means mostly above about 0.92. The list shows a part of the results.
Experiment: chemical genetic growth profiling, strain panel (AID 1159580);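 further: tested at 20 µM; growth read once vehicle control cultures reached saturation at 30 °C; 1 = growth at the plate median or of vehicle wells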
Conditions: growth OD
[1] = S. cerevisiae deletion strains, locus YBR021W, strain FUR4, stronger effect = lower value
[2] = S. cerevisiae deletion strains, locus YBR229C, strain ROT2, stronger effect = lower value
[3] = S. cerevisiae deletion strains, locus YCL029C, strain bik1, stronger effect = lower value
[4] = S. cerevisiae deletion strains, locus YDL035C, strain GPR1, stronger effect = lower value
[5] = S. cerevisiae deletion strains, locus YDL074C, strain BRE1, stronger effect = lower value
[6] = S. cerevisiae deletion strains, locus YDL101C, strain DUN1, stronger effect = lower value
[7] = S. cerevisiae deletion strains, locus YDL185W, strain tfp1, stronger effect = lower value
[8] = S. cerevisiae deletion strains, locus YDL192W, strain arf1, stronger effect = lower value
[9] = S. cerevisiae deletion strains, locus YDR101C, strain arx1, stronger effect = lower value
[10] = S. cerevisiae deletion strains, locus YDR162C, strain NBP2, stronger effect = lower value
[11] = S. cerevisiae deletion strains, locus YDR318W, strain mcm21, stronger effect = lower value
[12] = S. cerevisiae deletion strains, locus YDR388W, stronger effect = lower value
[13] = S. cerevisiae deletion strains, locus YDR502C, strain sam2, stronger effect = lower value
[14] = S. cerevisiae deletion strains, locus YER110C, stronger effect = lower value
[15] = S. cerevisiae deletion strains, locus YER155C, strain BEM2, stronger effect = lower value
[16] = S. cerevisiae deletion strains, locus YER167W, strain BCK2, stronger effect = lower value
[17] = S. cerevisiae deletion strains, locus YGL078C, strain dbp3, stronger effect = lower value
[18] = S. cerevisiae deletion strains, locus YGL086W, strain mad1, stronger effect = lower value
[19] = S. cerevisiae deletion strains, locus YGL248W, strain PDE1, stronger effect = lower value
[20] = S. cerevisiae deletion strains, locus YGR135W, strain pre9, stronger effect = lower value
[21] = S. cerevisiae deletion strains, locus YGR252W, strain gcn5, stronger effect = lower value
[22] = S. cerevisiae deletion strains, locus YHR079C, strain IRE1 (second series), stronger effect = lower value
[23] = S. cerevisiae deletion strains, locus YHR094C, strain hxt1, stronger effect = lower value
[24] = S. cerevisiae deletion strains, locus YHR129C, strain ARP1, stronger effect = lower value
[25] = S. cerevisiae deletion strains, locus YHR200W, strain rpn10, stronger effect = lower value
[26] = S. cerevisiae deletion strains, locus YIL066C, strain RNR3, stronger effect = lower value
[27] = S. cerevisiae deletion strains, locus YIL073C, strain SPO22, stronger effect = lower value
[28] = S. cerevisiae deletion strains, locus YIL125W, strain kgd1, stronger effect = lower value
[29] = S. cerevisiae deletion strains, locus YIR030C, strain dcg1, stronger effect = lower value
[30] = S. cerevisiae deletion strains, locus YJL095W, strain BCK1, stronger effect = lower value
[31] = S. cerevisiae deletion strains, locus YJL134W, strain LCB3, stronger effect = lower value
[32] = S. cerevisiae deletion strains, locus YJL168C, strain set2, stronger effect = lower value
[33] = S. cerevisiae deletion strains, locus YJL187C, strain SWE1 (second series), stronger effect = lower value
[34] = S. cerevisiae deletion strains, locus YKL009W, strain mrt4, stronger effect = lower value
[35] = S. cerevisiae deletion strains, locus YKL068W, stronger effect = lower value
[36] = S. cerevisiae deletion strains, locus YKL085W, strain MDH1 (second series), stronger effect = lower value
[37] = S. cerevisiae deletion strains, locus YKL085W, strain MDH1, stronger effect = lower value
[38] = S. cerevisiae deletion strains, locus YKR001C, strain vps1, stronger effect = lower value
[39] = S. cerevisiae deletion strains, locus YLR039C, strain RIC1, stronger effect = lower value
[40] = S. cerevisiae deletion strains, locus YLR058C, strain SHM2, stronger effect = lower value
[41] = S. cerevisiae deletion strains, locus YLR102C, strain apc9, stronger effect = lower value
[42] = S. cerevisiae deletion strains, locus YLR262C, strain YPT6, stronger effect = lower value
[43] = S. cerevisiae deletion strains, locus YLR268W, strain sec22, stronger effect = lower value
[44] = S. cerevisiae deletion strains, locus YLR371W, strain rom2, stronger effect = lower value
[45] = S. cerevisiae deletion strains, locus YLR418C, strain cdc73, stronger effect = lower value
[46] = S. cerevisiae deletion strains, locus YML016C, strain PPZ1, stronger effect = lower value
[47] = S. cerevisiae deletion strains, locus YML032C, strain rad52, stronger effect = lower value
[48] = S. cerevisiae deletion strains, locus YML124C, strain tub3, stronger effect = lower value
[49] = S. cerevisiae deletion strains, locus YMR078C, strain ctf18, stronger effect = lower value
[50] = S. cerevisiae deletion strains, locus YMR223W, strain ubp8, stronger effect = lower value
[51] = S. cerevisiae deletion strains, locus YMR263W, strain SAP30, stronger effect = lower value
[52] = S. cerevisiae deletion strains, locus YMR307W, strain GAS1, stronger effect = lower value
[53] = S. cerevisiae deletion strains, locus YNL067W, strain RPL9B, stronger effect = lower value
[54] = S. cerevisiae deletion strains, locus YNL233W, strain BNI4, stronger effect = lower value
[55] = S. cerevisiae deletion strains, locus YNL250W, strain rad50, stronger effect = lower value
[56] = S. cerevisiae deletion strains, locus YNL271C, strain bni1, stronger effect = lower value
[57] = S. cerevisiae deletion strains, locus YNL298W, strain CLA4, stronger effect = lower value
[58] = S. cerevisiae deletion strains, locus YNL307C, strain MCK1, stronger effect = lower value
[59] = S. cerevisiae deletion strains, locus YNR052C, strain pop2, stronger effect = lower value
[60] = S. cerevisiae deletion strains, locus YOL012C, strain htz1
[61] = S. cerevisiae deletion strains, locus YOL147C, strain pex11, stronger effect = lower value
[62] = S. cerevisiae deletion strains, locus YOR061W, strain CKA2, stronger effect = lower value
[63] = S. cerevisiae deletion strains, locus YOR069W, strain VPS5, stronger effect = lower value
[64] = S. cerevisiae deletion strains, locus YOR136W, strain idh2, stronger effect = lower value
[65] = S. cerevisiae deletion strains, locus YOR144C, strain elg1, stronger effect = lower value
[66] = S. cerevisiae deletion strains, locus YOR184W, strain ser1, stronger effect = lower value
[67] = S. cerevisiae deletion strains, locus YOR316C, strain cot1, stronger effect = lower value
[68] = S. cerevisiae deletion strains, locus YPL241C, strain CIN2, stronger effect = lower value
[69] = S. cerevisiae deletion strains, locus YPR119W, strain clb2, stronger effect = lower value
[70] = S. cerevisiae deletion strains, locus YPR141C, strain kar3, stronger effect = lower value
[71] = S. cerevisiae deletion strains, locus YPR163C, strain tif3, stronger effect = lower value
[72] = S. cerevisiae deletion strains, locus YPR167C, strain met16, stronger effect = lower value
[73] = S. cerevisiae deletion strains, strain wtn01, stronger effect = lower value

Measured: normalized growth

CC1(C)C(O)CC(O)C2(C)C1CC(O)C1(C)C2CCC2(C)C(c3ccoc3)CC3OC321 (centres undefined)
inactive: [1] 0.936 | [2] 1.01 | [3] 1 | [4] 0.969 | [5] 0.973 | [6] 1 | S. cerevisiae deletion strains, locus YDL134C, strain PPH21, stronger effect = lower value 0.992 | [7] 1.02 | [8] 1 | [9] 0.987 | [10] 0.998 | [11] 1 | [12] 1.01 | [13] 0.998 | S. cerevisiae deletion strains, locus YEL061C, strain CIN8, stronger effect = lower value 0.997 | [14] 1.02 | [15] 0.996 | [16] 1 | [17] 1.01 | [18] 0.99 | [19] 1 | S. cerevisiae deletion strains, locus YGR078C, strain PAC10, stronger effect = lower value 0.991 | [20] 0.997 | [21] 0.981 | S. cerevisiae deletion strains, locus YHR030C, strain SLT2, stronger effect = lower value 1.01 | [22] 1.02 | [23] 1.01 | [24] 0.998 | [25] 1 | [26] 0.99 | [27] 1.04 | [28] 1.01 | [29] 1.02 | [30] 0.978 | [31] 0.998 | [32] 1.01 | [33] 0.996 | [34] 0.982 | [35] 1.01 | [36] 0.996 | [37] 0.996 | [38] 0.99 | [39] 1.03 | [40] 0.998 | [41] 1 | [42] 1.01 | [43] 0.993 | [44] 0.994 | [45] 0.983 | [46] 1 | [47] 1.01 | [48] 1.01 | [49] 1.02 | [50] 0.989 | [51] 1.01 | [52] 0.991 | [53] 1 | S. cerevisiae deletion strains, locus YNL128W, strain TEP1, stronger effect = lower value 0.998 | [54] 0.978 | [55] 1.01 | [56] 1.01 | [57] 1.01 | [58] 1.03 | S. cerevisiae deletion strains, locus YNL322C, strain KRE1, stronger effect = lower value 0.996 | [59] 1 | [60] 1.12 | [61] 1 | [62] 1 | [63] 1 | [64] 0.998 | [65] 1.02 | [66] 0.976 | [67] 1.01 | S. cerevisiae deletion strains, locus YPL055C, strain LGE1, stronger effect = lower value 0.988 | [68] 0.997 | [69] 1.01 | [70] 1.02 | [71] 1.01 | [72] 1.01 | [73] 0.986 | S. cerevisiae strains, strain wild type, stronger effect = lower value 0.972

CC(=O)OC1CC(OC(C)=O)C2(C)C(CC(OC(C)=O)C3(C)C2CCC2(C)C(c4ccoc4)CC4OC423)C1(C)C (centres undefined)
inactive: [1] 0.998 | [2] 1 | [3] 1 | [4] 1.01 | [5] 1.02 | [6] 1.03 | [7] 1.01 | [8] 1.01 | [9] 0.998 | [10] 1.01 | [11] 1 | [12] 1.01 | [13] 1.02 | [14] 1.01 | [15] 1 | [16] 1.01 | [17] 1.02 | [18] 0.997 | [19] 1.01 | [20] 1.04 | S. cerevisiae deletion strains, locus YGR229C, strain SMI1, stronger effect = lower value 1.02 | [21] 0.998 | [22] 1.01 | [23] 1.01 | [24] 1.02 | [25] 1.01 | [26] 1.01 | [27] 1.05 | [28] 1.01 | [29] 1 | [30] 1.04 | [31] 1.01 | [32] 1.01 | [33] 1.02 | S. cerevisiae deletion strains, locus YJR043C, strain POL32, stronger effect = lower value 0.981 | [34] 0.984 | [35] 1 | [36] 1.01 | [37] 1.01 | [38] 1 | [39] 1.01 | [40] 1.01 | [41] 1.01 | [42] 0.927 | [43] 0.994 | S. cerevisiae deletion strains, locus YLR330W, strain CHS5, stronger effect = lower value 1.02 | S. cerevisiae deletion strains, locus YLR342W, strain FKS1 (second series), stronger effect = lower value 1 | [44] 1.02 | [45] 1.02 | [46] 1.01 | [47] 1.01 | [48] 1 | [49] 1.01 | [50] 1.01 | [51] 1.02 | [52] 1.01 | [53] 1.03 | S. cerevisiae deletion strains, locus YNL153C, strain GIM3, stronger effect = lower value 1.03 | [54] 0.986 | [55] 1.01 | [56] 0.998 | [57] 1.02 | [58] 1.02 | [59] 1.01 | [60] 0.881 | [61] 0.996 | [62] 1 | [63] 1.01 | [64] 1 | [65] 0.999 | [66] 0.982 | [67] 1.01 | [68] 1.01 | [69] 1 | [70] 1.02 | [71] 1.01 | [72] 1.01 | [73] 0.997

Reference: PubChem BioAssay AID1159580 (chemical genetic matrix, 2015)
